The supplement of paper PMC13380429
Unmarked numbers belong to inactive results.

System: Vero E6 infected with SARS-CoV-2
Test: inhibition of SARS-CoV-2 cytopathic effect; higher = more antiviral protection, active = above 15
Conditions: 48 h

SMILES	inhibition of SARS-CoV-2 cytopathic effect (1 nM)	inhibition of SARS-CoV-2 cytopathic effect (8.33 nM)	inhibition of SARS-CoV-2 cytopathic effect (100 nM)	inhibition of SARS-CoV-2 cytopathic effect (833.33 nM)	inhibition of SARS-CoV-2 cytopathic effect (10000 nM)
CCOc1ccccc1C(=O)O [2-ethoxybenzoic-acid]	2.67%	3.72%	4.26%	0.66%	-0.66%
Cc1ccccc1-n1c(Cn2ncc3c(N)ncnc32)nc2cccc(C)c2c1=O	-1.01%	0.63%	0.62%	-3.58%	54.3% (active)
CCOc1ccn(-c2ccc(F)cc2)c(=O)c1C(=O)Nc1ccc(Oc2ccnc(N)c2Cl)c(F)c1	2.67%	1.32%	-5.33%	2.11%	-3.09%
CNC(=O)c1cccc(NC(=O)N2CCC(Oc3ccccc3Cl)CC2)c1	0.48%	-3.23%	-1.17%	-2.36%	-3.23%
NCCCS(=O)(=O)O [tramiprosate]	2.5%	3.61%	3.29%	3.22%	2.51%
CCN(CC)C(=O)[C@@]1(c2ccccc2)C[C@H]1CN [milnacipran]	-4.3%	-3.38%	-4.94%	-0.26%	1.05%
N#CSc1cc(SC#N)c(N)nc1N	-1.78%	0.62%	3.56%	0.7%	11.2%
CCNC(=O)C[C@@H]1N=C(c2ccc(Cl)cc2)c2cc(OC)ccc2-n2c(C)nnc21	-1.97%	-1.13%	0.74%	-0.08%	-9.5%
CC#CCn1c(N2CCC[C@@H](N)C2)nc2c1c(=O)n(Cc1nc(C)c3ccccc3n1)c(=O)n2C [linagliptin]	0.74%	-3.62%	-0.93%	-3.72%	-11.3%
OC[C@H]1O[C@@H](n2cnc3c(NC4CCCC4)ncnc32)[C@H](O)[C@@H]1O [N6-cyclopentyladenosine]	0.37%	0.93%	1.63%	4.59%	1.5%
Nc1nc(N)nc(NC2CC2)n1 [cyromazine]	-2.63%	-0.52%	2.15%	2.37%	0.6%
C[N+](C)(C)CCOC(N)=O [carbachol]	1.16%	1.84%	-1.48%	2.68%	4.16%
CCNC(=O)[C@H]1O[C@@H](n2cnc3c(N)nc(NCCc4ccc(CCC(=O)O)cc4)nc32)[C@H](O)[C@@H]1O	-1.55%	-1.11%	-2.43%	-1.74%	1.23%
Cc1onc(-c2c(Cl)cccc2Cl)c1C(=O)N[C@@H]1C(=O)N2[C@@H]1SC(C)(C)[C@@H]2C(=O)O [dicloxacillin]	0.8%	-0.85%	-0.59%	1%	1.51%
COc1ccc(C[C@H]2NC[C@H](O)[C@H]2OC(C)=O)cc1 [anisomycin]	3.91%	6%	44.2% (active)	7.95%	-30.6%
CC1(C)S[C@@H]2[C@H](NC(=O)[C@H](NC(=O)N3CCN(S(C)(=O)=O)C3=O)c3ccccc3)C(=O)N2[C@H]1C(=O)O [mezlocillin]	-0.34%	0.68%	-1.11%	-0.82%	0.79%
O=C(CCCCC(=O)Nc1c(I)cc(I)c(C(=O)O)c1I)Nc1c(I)cc(I)c(C(=O)O)c1I [iodipamide]	-2.81%	-3.21%	-1.82%	-3.34%	0.05%
N=C(N)c1ccc(N2CCN(C3CCN(CC(=O)O)CC3)CC2)cc1	-1.25%	0.6%	0.06%	-0.33%	1.5%
Oc1c(Cl)cc(Cl)c2cccnc12 [chloroxine]	2.69%	2.44%	1.43%	-0.59%	-0.15%
